# A number with no mark means an inactive call. Active and inactive are the calls of the source. The rule behind the calls is not given here.
# System: HIV-1 nucleocapsid protein NCp7 (binding to TG oligonucleotide)
# Experiment: HIV Nucleocapsid (AID 346);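 note: potency is for inhibitors that block NC binding and lower polarization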
# Conditions: HIV-1 NC / fluorescein-TGTGTGTG probe, fluorescence polarization
# Outline: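 Reagents dispensed (10 nM TG4xF, 100 nM HIV-1 NC), plates spun, compounds pin-transferred, then incubated 1 hr at room temperature before FP imaging. Buffer: Hepes pH 7.5, 250mM NaCl, 1uM ZnCl2, 100 uM TCEP, 5 mM 2-mercaptoethanol.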
# Potency is the fitted concentration of half-maximal effect.
row,Structure (SMILES),Potency
1,CN1CCN(c2ncc3nc(-c4cc(F)cc(F)c4)c(=O)n(-c4ccccc4)c3n2)CC1,> 20 µM
2,c1ccc(C(c2ccccc2)N2CCC3(CCNCC3)CC2)cc1,> 20 µM
3,O=C(c1cnccn1)N1CCC[C@@]2(CCN(Cc3ccncc3)C2)C1,> 20 µM
4,COc1ccc2[nH]cc(CCNc3cc(-c4cccnc4)ncn3)c2c1,> 20 µM
5,FC(F)(F)c1cc(CN2CC3(CCNCC3)C2)cc(C(F)(F)F)c1,> 20 µM
6,N#Cc1ccccc1-c1cncnc1NCc1cccnc1,> 20 µM
7,COc1ccc(C(=O)N2CCC3(CCCN(Cc4ccccc4OC)C3)CC2)cc1,> 20 µM
8,O=C(c1cccc(F)c1)N1CCC[C@@]2(CCN(c3ccccn3)C2)C1,> 20 µM
9,CC(C)NC(=O)N1CCCC2(CCN(C(=O)c3cccc(F)c3)CC2)C1,> 20 µM
10,Cn1c(=O)c(-c2cccs2)nc2cnc(N3CCOCC3)nc21,> 20 µM
11,CS(=O)(=O)Nc1cccc(-c2cncnc2Nc2ccc(F)cc2)c1,> 20 µM
12,COc1ccccc1-c1cncnc1NCCNC(C)=O,> 20 µM
13,Cc1ccccc1-c1ccc2ncnc(NCc3cccnc3)c2c1,> 20 µM
14,Cc1ccccc1-c1cncnc1NC1CCNCC1,> 20 µM
15,CN(C)Cc1ccccc1-c1nccc(NCc2cccs2)n1,> 20 µM
16,CC(C)CN1CC2(CCN(C(=O)c3cccc(F)c3)CC2)C1,> 20 µM
17,O=C(c1ccco1)N1CCC2(CC1)CN(C(c1ccccc1)c1ccccc1)C2,> 20 µM
18,CN(C)c1ccc(-c2nc(NCc3cccnc3)c3ccccc3n2)cc1,> 20 µM
19,CCNc1ncc2nc(-c3cccs3)c(=O)n(-c3ccc(OC)cc3)c2n1,4.09 µM (active)
20,CCNc1ncc2nc(-c3cccc(C#N)c3)c(=O)n(Cc3cccc(OC)c3)c2n1,17.7 µM

row,Structure (SMILES),Potency
1,Cc1ccccc1-c1cc(NCc2cccnc2)ncn1,> 20 µM
2,CN1CCC2(CC1)CCN(S(=O)(=O)c1ccccc1)CC2,> 20 µM
3,COCCn1c(=O)c(CCc2ccccc2)nc2cnc(N3CCN(C)CC3)nc21,> 20 µM
4,Cc1noc(C)c1-c1nc(NCCN2CCOCC2)c2ccccc2n1,> 20 µM
5,CC(C)NC(=O)N1CCCC2(CCN(C(=O)c3cccn3C)CC2)C1,> 20 µM
6,CNc1ccnc(-c2ccccc2C(F)(F)F)n1,> 20 µM
7,O=C(c1csnn1)N1CCC[C@@]2(CCN(Cc3nccs3)C2)C1,> 20 µM
8,Cn1cccc1C(=O)N1CCC[C@@]2(CCN(Cc3cc(C(F)(F)F)cc(C(F)(F)F)c3)C2)C1,> 20 µM
9,COc1ccc(NC(=O)N2CCCC3(CCN(C(C)=O)CC3)C2)cc1,> 20 µM
10,Cc1cccc(CNc2ncncc2-c2cccc(NS(C)(=O)=O)c2)c1,> 20 µM
11,Cn1cc(-c2nc3cnc(N4CCNCC4)nc3n(Cc3ccc(F)cc3)c2=O)c2ccccc21,20.8 µM
12,FC(F)(F)c1ccccc1-c1cc(N2CCNCC2)ncn1,> 20 µM
13,O=C(c1ccncc1)N1CCC2(CC1)CCN(C(c1ccccc1)c1ccccc1)CC2,> 20 µM
14,Cc1cccc(CNc2ncncc2-c2ccc(C(=O)N(C)C)cc2)c1,> 20 µM
15,CC(=O)N1CCC[C@@]2(CCN(C(=O)Nc3cccc(C#N)c3)C2)C1,> 20 µM
16,COCCn1c(=O)c(CCc2ccccc2)nc2cnc(Nc3ccccc3)nc21,> 20 µM
17,CC(=O)NCCNc1ncncc1-c1ccc(N(C)C)cc1,> 20 µM
18,O=C(c1csnn1)N1CCC[C@@]2(CCN(c3ccccn3)C2)C1,> 20 µM
19,COc1ccc(NC(=O)N2CCCC3(CCN(C(=O)c4cnccn4)CC3)C2)cc1,> 20 µM
20,O=c1cnc2cnc(Nc3ccccc3)nc2n1CCc1ccccc1,> 20 µM
